Structures are written as SMILES. The panel holds about 83,000 compounds, 20% with a hit somewhere; the sample as a whole holds those more often.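 Values shown are percent growth following 48 h exposure of cells in 96-well plates to a single concentration of compound; below 10 was considered active.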 Values without a mark were called inactive.

This experiment concerns NCI-H226 lung. The experiment can be described thus: NCI-60 one-dose screen, 48 h (100 = growth as untreated, 0 = no growth, -100 = all killed). Conditions: 10 µM unless noted. Here is the method: Growth inhibition of the NCI-H226 human Non-Small Cell Lung tumor cell line is measured as a screen for anti-cancer activity. Cells are grown in 96 well plates and exposed to the test compound for 48 hours. Compounds are tested at a single concentration, which is 10^-5 M for most compounds. The reported endpoint is percent growth (GI% or GIPRCNT), where numbers from 0 - 100% represent growth inhibition, and numbers from -100% - 0 represent cell death. For example, a value of 40 represents 60% growth inhibition. A value of 0 means no net growth occurred over the course of the experiment. A value of -40 indicates 40% of cells at the beginning of the experiment died by the end of the experiment. A value of -100 means all cells are dead at the end of the experiment.
NCI-60 Human Tumor Cell Lines Screen was performed using the standard one-dose NCI protocol, which is described in more detail at https://dtp.cancer.gov/discovery_development/nci-60/default.htm.
Compounds with GIPRCNT values below 10 were considered active. Activity score was based on GIPRCNT using the following formula: […]
Score is 0 for GIPRCNT values of 100 or above, 50 for GIPRCNT values of 0, and 100 for GIPRCNT values of -100.
As for `C=CCOc1ccc(/C(Cl)=N/N=C(\Cl)c2cc(OC)c(OC)c(OC)c2)cc1`, the growth was 81.8%.

For `O=S(=O)(O)c1ccc(F)cc1`, the growth is 103%.

As to `COc1ccc(C2CC(c3cc(Cl)c(C)cc3OC)=NN2c2ccc(S(N)(=O)=O)cc2)cc1OC` (stereo not given), the growth is 81.3%.

In the case of `COc1cc(-c2nc3ccccc3s2)ccc1OCc1nc2n(n1)S(=O)(=O)c1ccccc1N2c1ccccc1`, the growth is 95.7%.

On to `CSc1ccc(C(=O)C[n+]2cccc(C)c2)cc1`, for which the growth was 94.3%.

On to `COCCNC(C(=O)c1ccccc1)c1ccccc1` (stereo not given), for which the growth was 91%.

Regarding `COc1ccc(-c2nn(-c3ccc(NC(=O)c4ccc(Cl)c(C(F)(F)F)c4)cc3)cc2-c2ccncc2)cc1Cl`, the growth was 70.5%.

With `CC(C)(c1ccc(OCC(O)CNCc2ccco2)cc1)c1ccc(OCC(O)CNCc2ccco2)cc1` (stereo not given), the growth is 94.6%.

As to `COc1cc2nc(C(=O)N3CCCCC3)cc(Nc3ccccc3)c2cc1OC`, the growth was 107%.

Turning to `COc1ccc(NC(=O)Nc2ccc(-c3ccc(OC)c(OC)c3)nc2C)cc1`, the growth was 58%.

In the case of `CC(=O)c1ccc2c(c1)C1C=CCC1[C@H](c1cc3c(cc1Br)OCO3)N2` (stereo not given in full), the growth is 22.1%.

On to `Cn1c2ccccc2c2ssc(=S)c21`, for which the growth was 105%.

`O=C(c1ccccc1)[C@H]1[C@@H]2CCCN2[C@]2(C(=O)Nc3ccc(F)cc32)[C@]12C(=O)Nc1ccccc12`: the growth was 79.3%.

For `COc1ccc2c(c1)OC(N)=C(C#N)C2c1ccc(F)c(F)c1` (stereo not given), the growth was 69.2%.

In the case of `O=C1OC(c2ccc(-c3ccccc3)cc2)=C/C1=C/C=C/c1ccccc1`, the growth was 82.3%.

Take `Cc1cn(-c2cc(C(=O)Nc3cccc(-n4ccc5c(NC(=O)c6ccccc6)nccc54)c3)cc(C(F)(F)F)c2)cn1`: the growth was 33.8%.

Regarding `O=C(Nc1ccc(-n2cc(-c3ccncc3)c(-c3ccc(O)c(Cl)c3)n2)cc1)c1ccc(Cl)c(C(F)(F)F)c1`, the growth was 79.6%.

Turning to `CCc1c2cc(Cl)ccc2n2cc(Cc3ccccc3)[nH]c(=O)c12`, the growth was 100%.

For `O=C(O)c1ccc(-n2cc(/C=N/Nc3ccccc3F)c(-c3ccc(O)cc3)n2)cc1`, the growth is 95.3%.

Consider `Cc1cccc(CC(=O)c2ccccc2)n1`, for which the growth is 95.8%.

Consider `C=C1C(=O)O[C@H]2[C@H]1CC/C(COC(=O)n1ccnc1C)=C\CC[C@@]1(C)O[C@@H]21`, for which the growth is 91.2%.

For `O=C(Nc1ccc(-n2cc(-c3ccncc3)c(-c3ccc(O)c(Cl)c3)n2)cc1)c1cc(Cl)cc(Cl)c1`, the growth was 89.1%.

As for `CCCCNC(=O)Oc1ccc(/C(=C(/CC)Cc2ccccc2)c2ccc(OCCCN(C)C)cc2)cc1`, the growth was 92.9%.

Regarding `CCCCn1c(-c2cccc(OC)c2)nc2cc(OC)c(OC)cc2c1=O`, the growth is 92.8%.

As to `O=C(Nc1ccc(F)cc1)Nc1ccc(Cl)c([N+](=O)[O-])c1`, the growth is 16%.

As for `Cc1ccc(-c2cc(-c3nnc(SCC(=O)c4ccccc4)o3)c3ccccc3n2)cc1`, the growth is 94.5%.

For `CC(=O)n1cc(/C=C2\N=C(c3ccc(Cl)cc3)N(c3ccc(S(=O)(=O)Nc4nccs4)cc3)C2=O)c2ccccc21`, the growth was 94.7%.

With `NC(=S)NNC1CCCCC1`, the growth is 91.1%.

In the case of `FC(F)(F)c1cn(CC2CNC2)c2ncnc(Cl)c12`, the growth is 102%.

Regarding `Cc1cc[n+](CCCC[n+]2ccc(C)cc2)cc1`, the growth is 99%.

With `CS(=O)(=O)Nc1cccc(-c2ccc3ncnc(Nc4cncc(Cl)c4)c3c2)c1`, the growth is 52.5%.

As for `COc1cc(-c2nc3ccccc3s2)ccc1OCc1nc2n(n1)S(=O)(=O)c1ccccc1N2C`, the growth was 101%.

As for `CC12CCC3C(CCC4CC(O)CCC43C)C1C/C(=C/O)C(=O)O2` (stereo not given), the growth was 96.6%.

Consider `COc1ccc2c(c1)OC(N)=C(C#N)C2c1ccc(F)cc1` (stereo not given), for which the growth is 80.9%.

For `Cc1ccc2c(C3C(C#N)=C(N)Oc4cc5ccccc5cc43)cc(=O)oc2c1` (stereo not given), the growth was 87.8%.

As for `O=S(=O)(Nc1cccc2cc(OS(=O)(=O)c3ccccc3)ccc12)c1ccccc1`, the growth was 74.7%.

In the case of `Oc1ccc(Cl)cc1Sc1cc(Cl)ccc1O`, the growth was 88.4%.

On to `O=C(NCCNc1nccc(-c2c(-c3cccc(O)c3)nc3sccn23)n1)c1ccccc1O`, for which the growth is 80.5%.

For the molecule `NC(N)=N/N=C/c1ccc([N+](=O)[O-])cc1`, the growth was 101%.

Turning to `O=C(COc1ccc(Cl)cc1Cl)N1N=C(c2ccc(Cl)cc2Cl)CC1(O)c1cc(F)c(Cl)cc1Cl` (stereo not given), the growth is 149%.
